Results on five molecules are retold here after PubChem BioAssay.

Values joined by “and” are separate entries in the source; they are usually repeats but may differ in a detail not shown here. Identical values can stand only once. For some of these results: Results with a measured potency or affinity are listed apart. Active and inactive are the calls of the source. Unless noted, no rule for the calls is given here.

Experiment [1] can be described thus: blockers of polyQ-driven CASP3 activation – cell-based (AID 1583). Particulars: polyglutamine-induced caspase-3 activation, cell assay; stronger effect = higher value;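 tested at 10 µM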.
The nature of experiment [2]: yeast 75Q aggregation reduction – 75Q-TubU reporter (AID 1593). As to conditions: Yeast 75Q polyglutamine aggregation reporter.
Experiment [3] in a line: restoration of touch response, mutant HTT neurons – whole organism, C. elegans mechanosensory neurons, N-terminal huntingtin (AID 1599). Particulars: C. elegans polyQ-huntingtin mechanosensory neurons, stronger effect = higher value.
Experiment [4] is described as follows: blockers of cytochrome c efflux from mitochondria – biochemical, purified mitochondria (AID 1603).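 Also: mouse liver mitochondria challenged with calcium chloride; signal normalized to the plate average as 100%.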 Particulars: stronger effect = lower value.
Experiment [5] is described as follows: polyglutamine aggregate formation blockers (AID 1604). Particulars: polyglutamine-induced protein aggregation inhibition assay; stronger effect = higher value; tested at 2.5 µM.
Experiment [6] in a line: glutamate transport activators, MN-1 cells, MN-1 cell line (AID 1612).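 Also: tested at 1 µM final; 0% = mean of DMSO vehicle wells on each plate; positive means more glutamate uptake than control and negative means less.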 As to conditions: MN-1 motor neuron cells, stronger effect = higher value.
Experiment [7] can be described thus: GFP-Q80 aggregate reduction, neuronal-like cells, cell-based, NGF-treated PC12, GFPQ80 (AID 1614).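 Also: lower means fewer inclusions and 0 means no inclusions at all.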 Particulars: PC12 NGF-treated GFP-polyQ80 inclusion reduction.
A short description of experiment [8]: 75Q-TubH aggregate inhibition, S. cerevisiae, yeast (AID 1616). Particulars: S. cerevisiae 75Q-TubH polyglutamine aggregation suppression; stronger effect = higher value.
A short description of experiment [9]: compounds altering circadian rhythm period length – cell-based, LOPAC library, luminescence reporter (AID 2774).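 Also: values are relative to mean of DMSO wells on each plate.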 Particulars: circadian reporter cells, at 7 µM, actives lie on both sides.
Experiment [10] deals with 6-phosphogluconate dehydrogenase, decarboxylating (Homo sapiens) (UniProt P52209). The experiment in a line: inhibition of human phosphogluconate dehydrogenase – biochemical, recombinant enzyme, NADPH absorbance, primary screen (AID 1159550;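 active = at least 20% inhibition of 6-phosphogluconate dehydrogenase activity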). As to conditions: recombinant 6PGD, NADPH absorbance 341 nm; at 10 µM; stronger effect = higher value.
Chain of 6-phosphogluconate dehydrogenase, decarboxylating (Homo sapiens) (P52209 whole entry, looked up): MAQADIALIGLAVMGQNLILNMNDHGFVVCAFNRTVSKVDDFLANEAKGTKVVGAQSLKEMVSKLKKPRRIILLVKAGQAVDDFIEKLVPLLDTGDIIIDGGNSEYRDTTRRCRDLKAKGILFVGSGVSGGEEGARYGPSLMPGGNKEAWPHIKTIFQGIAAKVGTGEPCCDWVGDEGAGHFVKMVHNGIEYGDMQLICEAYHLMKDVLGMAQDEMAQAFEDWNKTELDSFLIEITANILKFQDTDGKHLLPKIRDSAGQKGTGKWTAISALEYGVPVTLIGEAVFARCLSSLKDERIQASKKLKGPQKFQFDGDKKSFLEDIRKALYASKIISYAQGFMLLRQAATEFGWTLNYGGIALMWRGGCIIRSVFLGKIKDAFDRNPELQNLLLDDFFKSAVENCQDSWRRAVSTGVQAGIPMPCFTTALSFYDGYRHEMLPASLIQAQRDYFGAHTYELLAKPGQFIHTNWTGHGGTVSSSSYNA
A short description of experiment [11]: EMT-state selective cytotoxicity in co-culture – imaging, PC-3E GFP, TEM4-18 mCherry, primary screen (AID 1345086;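 active = compounds killing one labelled cell type while sparing the other, by normalised counts and ratio limits, not self-fluorescent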;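 as to all read-outs here: cells exposed to compound for 72 h before imaging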;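 as to red/green cell ratio (normalised): normalised mesenchymal count divided by normalised epithelial count so high means epithelial killing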). Particulars: PC-3E GFP / TEM4-18 mCherry co-culture, imaging cell counts, at 1 µM; for red/green cell ratio (normalised): actives lie on both sides, counts scaled to control wells, 1 = unselective.
Experiment [12] can be described thus: viability loss with induced miR-34 in A549 – imaging, A549 dox-inducible miR-34, nuclei and caspase counts, primary screen (AID 1347080;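 active = compounds whose cell count with miR-34 switched on is under 0.7 times the count with it off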). As to conditions: A549 miR-34 inducible, Hoechst nuclei count, 48 h.
Experiment [13] in a line: blockers of cellular phospholipid synthesis – cell-based, LOPAC library, screen 4, primary screen (AID 1347384). As to conditions: animal cells, phospholipid biosynthesis inhibition screen; at 10 µM.
Experiment [14] is described as follows: galactose survival enhancers in mitochondrial complex I cybrids – cell-based, galactose medium, ATP luminescence, primary screen (AID 1645843;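 active = z-score of at least 1.8 in each of two replicates, scored against plate mean and spread of sample wells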;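 also: positive z means more ATP and so rescue of galactose-driven cybrid death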). As to conditions: complex I mutant cybrid cells, 72 h, stronger effect = higher value.
The nature of experiment [15]: compounds altering viability of human ES cells (AID 493140).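 Also: cells exposed to compounds for four days before counting.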 As to conditions: human embryonic stem cell survival screen; stronger effect = higher value.
Experiment [16] can be described thus: P. berghei load reduction in hepatocytes – cell-based, HepG2, luciferase luminescence, HepG2 viability, primary screen (AID 624349; in the data active = parasite load remaining mostly below about 12%, no sharp cut-off; inactive = mostly above about 10%;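 also: 100% = mean of DMSO negative control wells on the same plate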). Particulars: P. berghei liver stage in HepG2, luciferase luminescence, concentration not given here; parasite load remaining: stronger effect = lower value; viability: measured here: HepG2 viability without parasites.
Experiment [17] deals with NAD(+) hydrolase SARM1 (Homo sapiens) (UniProt Q6SZW1). Nature of the experiment: blocking NAD cleavage by SARM1 SAM-TIR – cell lysate, NAD-Glo luminescence (AID 1508614;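 active = compound whose remaining NAD level is above about 45 nM, limit read from the data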;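 also: higher remaining NAD means stronger inhibition of SARM1 NADase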). As to conditions: SAM-TIR HEK293T lysate NADase, at 1 µM, stronger effect = higher value.
Chain of NAD(+) hydrolase SARM1 (Homo sapiens) (Q6SZW1 whole entry, looked up, the tested form may be a part): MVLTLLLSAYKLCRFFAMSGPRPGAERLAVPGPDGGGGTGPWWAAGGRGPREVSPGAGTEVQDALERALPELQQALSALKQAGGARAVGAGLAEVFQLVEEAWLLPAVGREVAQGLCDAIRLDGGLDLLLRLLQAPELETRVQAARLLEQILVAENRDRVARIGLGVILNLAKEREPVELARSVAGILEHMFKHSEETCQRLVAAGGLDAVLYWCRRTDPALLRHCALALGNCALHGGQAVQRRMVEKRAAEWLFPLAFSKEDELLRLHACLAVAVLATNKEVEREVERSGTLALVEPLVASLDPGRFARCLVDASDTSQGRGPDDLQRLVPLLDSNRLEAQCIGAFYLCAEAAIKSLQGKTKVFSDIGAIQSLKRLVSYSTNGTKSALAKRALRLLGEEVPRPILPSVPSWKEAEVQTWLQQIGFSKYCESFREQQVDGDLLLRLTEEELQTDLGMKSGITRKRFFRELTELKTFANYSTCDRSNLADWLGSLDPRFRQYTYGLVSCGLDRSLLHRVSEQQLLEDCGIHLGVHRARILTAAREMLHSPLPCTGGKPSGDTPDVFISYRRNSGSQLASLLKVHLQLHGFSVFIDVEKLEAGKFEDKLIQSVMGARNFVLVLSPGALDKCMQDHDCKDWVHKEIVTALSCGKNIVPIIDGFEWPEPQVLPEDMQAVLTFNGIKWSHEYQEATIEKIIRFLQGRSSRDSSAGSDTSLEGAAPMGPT
Experiment [18] has as its target Mitogen-activated protein kinase 7 (Homo sapiens) (UniProt Q13164). The experiment in a line: Gal4-ERK5 driven luciferase induction – cell-based, HTS, primary screen (AID 1508626;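 active = luciferase signal above three times the same-plate solvent-only control wells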;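 also: luciferase driven by Gal4-ERK5 fusion binding five Gal4 sites before minimal TATA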). As to conditions: HeLa Gal4-ERK5 transactivation, 18 h, at 5 µM, stronger effect = higher value.
The mark [19] stands for this setting: measured here: epithelial PC-3E GFP cell survival.
Where [20] appears, read: measured here: mesenchymal TEM4-18 mCherry cell survival.
Where [21] appears, read: stronger effect = lower value, cell number ratio, induced over uninduced.
[22] abbreviates: measured here: relative caspase fold change +Dox/-Dox.
Setting [23] is: measured here: total cells with miR-34 induction, stronger effect = lower value.
Where [24] appears, read: measured here: total cells without miR-34 induction.

Chain of Mitogen-activated protein kinase 7 (Homo sapiens) (Q13164 whole entry, looked up, the tested form may be a part): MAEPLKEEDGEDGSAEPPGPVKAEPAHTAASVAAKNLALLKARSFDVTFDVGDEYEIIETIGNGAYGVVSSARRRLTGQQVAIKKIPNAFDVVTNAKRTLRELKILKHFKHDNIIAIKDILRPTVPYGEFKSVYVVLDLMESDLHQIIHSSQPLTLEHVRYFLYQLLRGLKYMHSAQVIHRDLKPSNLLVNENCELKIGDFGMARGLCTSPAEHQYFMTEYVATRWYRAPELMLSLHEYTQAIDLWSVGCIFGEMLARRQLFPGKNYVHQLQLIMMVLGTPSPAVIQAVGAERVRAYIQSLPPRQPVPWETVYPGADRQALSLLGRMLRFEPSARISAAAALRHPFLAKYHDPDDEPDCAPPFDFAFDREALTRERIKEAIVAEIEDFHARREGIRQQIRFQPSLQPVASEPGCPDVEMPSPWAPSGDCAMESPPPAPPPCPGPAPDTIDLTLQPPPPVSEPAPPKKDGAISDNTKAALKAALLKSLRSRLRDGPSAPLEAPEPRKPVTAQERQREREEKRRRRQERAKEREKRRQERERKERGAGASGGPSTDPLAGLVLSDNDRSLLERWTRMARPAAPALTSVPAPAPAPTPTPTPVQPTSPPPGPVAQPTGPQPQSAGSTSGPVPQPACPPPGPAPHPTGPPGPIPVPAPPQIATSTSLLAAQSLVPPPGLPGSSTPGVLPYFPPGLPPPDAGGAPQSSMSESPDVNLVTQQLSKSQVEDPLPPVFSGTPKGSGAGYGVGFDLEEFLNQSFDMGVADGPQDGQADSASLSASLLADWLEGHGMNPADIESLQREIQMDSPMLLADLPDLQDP

Turning to `Cn1c(=O)[nH]c2ncn(C)c2c1=O`, the inhibition in experiment [1] was 15.7%; in experiment [10] it was -14.1% (inactive). In [2], this molecule showed a score of 1.32. In experiment [3], this molecule returned a rescue above control of -11.3. In [4], the cytochrome c release ratio is 1.26. In experiment [5], this molecule returned an inhibition of aggregation of 52.4%. Moreover, the glutamate uptake change in experiment [6] was found to be 1.28%. For the same molecule, the inclusion score in [7] was found to be 2. This molecule also gave an aggregation suppression score in experiment [8] of 1.3. The period change in experiment [9] is -0.1 h (inactive). Moreover, the red/green cell ratio (normalised) in experiment [11] was 0.89 (inactive). In addition, the figures for the normalised cell number in [11] (setting [19]) and in [11] (setting [20]) were 1.01 and 0.9, respectively. Besides, the fold change is 0.988 (inactive) in experiment [12] (setting [21]) and 1.17 in experiment [12] (setting [22]). Further, the figures for the cell count in experiment [12] (setting [23]) and in [12] (setting [24]) were 9800 and 9920, respectively. Also, the molecule was called inactive in [13]. In [14], the z-score is 0.31 (inactive).

Turning to `Oc1cc(O)c2c(c1)O[C@H](c1ccc(O)c(O)c1)[C@@H](O)C2`, the inhibition in [1] was 23.8%; in [10] it was 13.7% (inactive). Moreover, in experiment [2], the score turned out to be 1.24. In addition, in [3], the rescue above control is -5.75. The cytochrome c release ratio in experiment [4] turned out to be 0.5. The inhibition of aggregation in [5] was determined as 63.2%. Moreover, the glutamate uptake change in [6] is 14.1%. In experiment [7], the inclusion score is 2. For the same molecule, in experiment [8], the aggregation suppression score is 1.05. The period change in experiment [9] is 0.07 h (inactive). Further, in experiment [15], the survival is 6.17 (inactive) and 8.75 (inactive). In experiment [16], the parasite load remaining was 116% (inactive). For the same molecule, the viability in [16] stood at 105%. For the same molecule, in experiment [11], the red/green cell ratio (normalised) is 1.12 (inactive). The values for the normalised cell number in experiment [11] (setting [19]) and in experiment [11] (setting [20]) were 1.02 and 1.15, respectively. Also, the fold change was 0.974 (inactive) and 0.863 (inactive) and 0.997 (inactive) in experiment [12] (setting [21]); 2.1 and 1.09 and 0.901 in experiment [12] (setting [22]). For the same molecule, the cell count in experiment [12] (setting [23]) was 10300 and 8130 and 5640; in experiment [12] (setting [24]) it was 10500 and 9420 and 5660. The molecule was called inactive in [13]. Besides, the remaining NAD in [17] is 10 nM (inactive). The luciferase signal in experiment [18] is 24 AU (inactive). The z-score in experiment [14] was -0.355 (inactive).

For `O=C(O)c1cc2cc(F)ccc2[nH]1`, the period change in experiment [9] is 0.04 h (inactive). Further, the inhibition in experiment [10] was 0.201% (inactive). Besides, the red/green cell ratio (normalised) in experiment [11] is 0.92 (inactive). Besides, the results for the normalised cell number in [11] (setting [19]) and in [11] (setting [20]) were 0.97 and 0.89, respectively. Besides, the fold change in [12] (setting [21]) is 0.936 (inactive); in experiment [12] (setting [22]) it was 1.52. Moreover, the cell count stood at 9030 in [12] (setting [23]) and 9650 in experiment [12] (setting [24]). For the same molecule, the molecule was called inactive in [13]. Further, the luciferase signal in [18] is 24 AU (inactive). Besides, the z-score in experiment [14] is 1.04 (inactive).

As for `NCCCCN`, the inhibition is -6.18% in experiment [1] and -11.8% (inactive) in [10]. In addition, the score in [2] was 1.21. The molecule further yielded a rescue above control in [3] of 9.16. Further, in experiment [4], the cytochrome c release ratio came to 0.9. In addition, in [5], the inhibition of aggregation was 70.6%. Besides, the glutamate uptake change in [6] stood at 0.99%. This molecule displayed an inclusion score in [7] of 2. In experiment [8], this molecule came in with an aggregation suppression score of 1.37. In addition, the period change in experiment [9] is 0.01 h (inactive). In addition, the red/green cell ratio (normalised) in [11] is 1.04 (inactive). Moreover, the normalised cell number in experiment [11] (setting [19]) was 0.98; in experiment [11] (setting [20]), 1.02. For the same molecule, the fold change in [12] (setting [21]) was 1.02 (inactive); in experiment [12] (setting [22]), 1.7. Also, the cell count in experiment [12] (setting [23]) is 9820; in [12] (setting [24]) it was 9630. The result in [13] was inactive. The luciferase signal in experiment [18] is 44 AU (inactive). Besides, in [14], the z-score was 0.975 (inactive).

On to `NCCCS(=O)(=O)O`, for which the inhibition in experiment [1] is -8.14%; in [10], 6.14% (inactive). This molecule also gave a score in experiment [2] of 1.19. This molecule returned a rescue above control in experiment [3] of -7.13. Besides, the cytochrome c release ratio in experiment [4] amounted to 1.17. The same molecule registered an inhibition of aggregation in [5] of 80.3%. For the same molecule, the glutamate uptake change in experiment [6] is 3.02%. This molecule also registered an inclusion score in [7] of 2. The same molecule returned an aggregation suppression score in experiment [8] of 1.7. For the same molecule, the period change in experiment [9] is 0.415 h (inactive). Further, in experiment [16], the parasite load remaining was 106% (inactive). Besides, in experiment [16], the viability was 72.2%. Moreover, in [11], the red/green cell ratio (normalised) is 0.83 (inactive). In addition, the normalised cell number was 1.23 in experiment [11] (setting [19]) and 1.02 in experiment [11] (setting [20]). Moreover, the fold change in [12] (setting [21]) is 0.922 (inactive); in [12] (setting [22]) it was 2.79. For the same molecule, the cell count is 6500 in experiment [12] (setting [23]) and 7050 in [12] (setting [24]). Also, in experiment [13], the result was inactive. For the same molecule, the luciferase signal in experiment [18] is 56 AU (inactive). Also, in experiment [14], the z-score was 0.265 (inactive).
